# From PubChem
# BoNT-F LC inh: BoNT F light chain protease inhibition; Multiplex microsphere protease cleavage assay, flow cytometry; inhibition, % at 10 µM; 0.22% of 360,000 active; AID 588497; in the data active means inhibition above about 35%, passing the limit was not always enough; inconclusive means no clear call, values can overlap the other calls; further: plate controls were buffer without enzyme for full effect and enzyme alone for no effect
# DUSP3 inh: inhibitors of human VHR1 phosphatase (DUSP3) | P51452 | recombinant VHR phosphatase, pNPP absorbance | inhibition, % at 13.3 µM | 0.52% of 290,000 active; in the data active means inhibition above about 50%
# Target sequence (P51452 whole entry, looked up): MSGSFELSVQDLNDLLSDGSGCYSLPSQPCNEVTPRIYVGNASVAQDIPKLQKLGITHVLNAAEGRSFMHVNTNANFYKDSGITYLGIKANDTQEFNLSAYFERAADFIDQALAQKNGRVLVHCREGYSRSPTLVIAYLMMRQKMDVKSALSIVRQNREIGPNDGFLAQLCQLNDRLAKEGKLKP
# SARS 3CLpro inh: SARS-CoV 3CLpro protease inhibition | P0C6X7 | recombinant SARS-CoV 3CLpro, quenched FRET peptide cleavage | inhibition, % at 6 µM | 0.14% of 290,000 active | AID 1706; in the data active means inhibition above about 12%
# Bead autofluor: compound fluorescence in toxin protease inhibitor counterscreen. compound autofluorescence counterscreen, microsphere flow cytometry; stronger effect = higher value. fluorescence intensity (no concentration beside the values). 3.1% of 360,000 active; in the data active means fluorescence intensity above about 16000; inconclusive means no clear call, values can overlap the other calls
# BoNT-A LC inh2: blocks Botulinum neurotoxin A light chain protease. multiplex microsphere protease substrate cleavage, flow cytometry. inhibition, % at 10 µM. 0.17% of 360,000 active; further: plate controls were buffer without enzyme for full effect and enzyme alone for no effect
# Anthrax LF inh2: inhibitors of Bacillus anthracis lethal factor protease. P15917. multiplex microsphere protease cleavage assay, LF. inhibition, % at 10 µM. 0.12% of 360,000 active; further: plate controls were buffer without enzyme for full effect and enzyme alone for no effect
# An asterisk follows results filed as active; ? = inconclusive; . = no result given. Shown are actives, neighbours in structure and some others; about 3.9% of the full set was active somewhere. Unless noted, no stated cut-off is given here; in the data, active means inhibition above about 30%; inconclusive means no clear call, values can overlap the other calls; inactive means below that.
SMILES,BoNT-F LC inh,DUSP3 inh,SARS 3CLpro inh,Bead autofluor,BoNT-A LC inh2,Anthrax LF inh2
CCn1c(SCC(=O)N(C)c2ccccc2)nc2c([nH]c3ccccc32)c1=O,8,53*,-2,5413,3,4
Cc1ccc(-c2nc(CS(=O)CC(=O)N3CCC4(CC3)OCCO4)c(C)o2)cc1 (stereo not drawn),2,-5,-7,21619*,0,0
O=C(NC(=S)Nc1cccc([N+](=O)[O-])c1)C1CCCCC1,-5,-14,0,5314,1,-2
COc1cscc1C(N)=O,-1,6,-3,4337,-1,-11
Cn1c(=O)[nH]c(=O)c2c1nc(OC(=O)c1ccccc1)n2CC(O)COc1ccc(F)cc1 (stereo not drawn),-4,13,-1,16708*,-1,1
O=C(c1cccc2ccccc12)C1CCCN(C(=O)c2ccc(N3CCOCC3)cc2)C1 (stereo not drawn),-6,-5,1,4799,0,-4
COCCn1c(SCC(=O)N2CCCC2=O)nnc1-c1ccncc1,3,.,.,3148,-1,-1
O=C(Nc1ccc2nc(-c3ccco3)c(-c3ccco3)nc2c1)N1CCN(c2ccccn2)CC1,15,0,-2,5771,41*,20
CCc1ccc(-c2csc(NC(=O)COC(=O)CCc3nc4ccccc4s3)n2)cc1,.,7,-3,.,.,.
CC(C)c1ccc(OCC(=O)NC(Cc2c[nH]c3ccccc23)C(=O)O)cc1 (stereo not drawn),-1,-2,1,4598,0,1
COc1cc(/C=C/C=C2/CC/C(=C/C=C/c3ccc(O)c(OC)c3)C2=O)ccc1O,-4,.,.,3836,39*,34*
CCOc1cc(CN2CCN(c3cccc(C(F)(F)F)c3)CC2)ccc1O,-1,5,-8,20233*,1,-3
COCCCNC(=O)c1ccc(N2CCCC2)c(NS(=O)(=O)c2ccc(C)cc2)c1,-6,11,-3,24938*,-3,1
COC(=O)Cn1c(=O)c2c(nc(Br)n2CC(=O)OC)n(C)c1=O,2,-2,-4,22104*,3,-3
C/C=C/c1ccc(OCCOc2ccc(C=O)cc2)c(OC)c1,0,-8,4,1981,0,0
O=C(NC(NCc1ccccn1)(C(F)(F)F)C(F)(F)F)c1ccco1,0,7,-3,22419*,0,2
O=C(N/N=C/c1cc2ccccc2nc1Cl)/C(=C/c1cccs1)NC(=O)c1ccccc1,20,52*,4,4003,0,-2
CCc1ccc2nc3c(c(C(=O)O)c2c1)CCC3,3,-8,0,22313*,2,-2
CSc1c(CN2CCN(C)CC2)c2ccccc2n1C,?,.,.,4359,-3,5
Cc1onc(-c2ccccc2)c1C(=O)N=C(N)c1ccc(C(F)(F)F)cc1,?,13,-1,4372,1,-7
CCC(C)(C)NC(=O)C(c1cccn1C)N(C(=O)Cn1nnc2ccccc21)c1ccc(F)cc1 (stereo not drawn),-6,0,-1,3668,0,2
CCCN1CCN(C(c2cc3cc(OCC)ccc3[nH]c2=O)c2nnnn2C2CCCCC2)CC1 (stereo not drawn),5,3,-4,22710*,?,-2
Cc1cccc(Cn2ncc(Cl)c(Cl)c2=O)c1,0,0,-1,16414*,0,1
COC(=O)c1ccccc1NC(=O)CSc1nnc(Cc2ccc(Cl)cc2)o1,11,6,-1,19277*,6,-23
Cc1ccc(NC(=S)NNC(=O)c2c([N+](=O)[O-])c(C)nn2C)cc1,-4,-2,3,23365*,-1,-2
SMILES,BoNT-F LC inh,DUSP3 inh,SARS 3CLpro inh,Bead autofluor,BoNT-A LC inh2,Anthrax LF inh2
CCCS(=O)(=O)NC(=O)C1(C)CCN(C(=O)c2ccc(C#N)cc2)C1 (stereo not drawn),-6,.,.,3599,0,-6
c1ccc(Cc2nnc3sc(-c4ccccn4)nn23)cc1,6,11,1,21625*,?,0
CC(=O)c1ccc(NC(=O)C(C)Sc2ccccn2)cc1 (stereo not drawn),5,26,2,4380,1,-2
CCOCCOC(=O)CCSc1n[nH]c(=O)[nH]c1=O,1,10,3,5143,0,0
Cc1ccc(S(=O)(=O)Nc2cc(C(=O)O)ccc2N2CCCCC2)cc1,1,10,-3,23478*,-1,-2
COc1cccc(CN2CCN(C(=O)c3cccc(OC)c3)CC2)c1,3,-12,-2,3553,0,18
Cc1ccc(-n2c(SCC(=O)Nc3cccc(S(=O)(=O)NC4=NCCCCC4)c3)nc3ccccc3c2=O)cc1C,-2,60*,-1,2680,1,-1
O=C(CSc1nc2ncc(Cl)cc2[nH]1)N1CCC(Cc2ccccc2)CC1,1,.,.,6467,0,5
CCOC(=O)Cc1csc(NC(=O)CSc2nnc(-c3ccc(OC)cc3)n2C)n1,-4,-8,-4,20591*,?,0
Cc1ccc(C(=O)N/C(=C/c2ccccc2)C(=O)NCC2CCCO2)cc1 (stereo not drawn),0,7,1,4757,-1,-1
O=C(CSC(=S)N1CCOCC1)Nc1nc(-c2ccccc2)c(-c2ccccc2)o1,-2,24,2,6109,0,-2
Cc1ccc(NC(=S)N2CC(C)OC(C)C2)cc1C (stereo not drawn),5,23,-3,6099,-1,-1
CC(NS(=O)(=O)c1ccc(CCC(=O)NCc2cccnc2)cc1)c1ccccc1 (stereo not drawn),-1,21,-1,20378*,0,0
CCC(=O)N(CCc1ccccc1)Cc1cc2cc3c(cc2[nH]c1=O)OCO3,-4,9,3,21744*,-3,-2
O=C(NCc1ccccc1)N1CCn2c(nc3ccccc32)C1,0,22,-5,19281*,2,-3
Cc1ccc(NC(=O)C2CCN(S(=O)(=O)c3ccc(F)cc3)CC2)cc1,-4,-15,-1,23704*,-1,-1
CCC(=O)N(C)CCc1cc2c(c(OC)c1/C=N/NC(=O)c1ccc(Br)cc1)OCO2,2,-8,-1,2380,0,0
O=C(COC(=O)CNC(=O)c1ccccc1)Nc1ccc(Cl)cn1,-3,.,.,3798,0,0
COc1cccc(C2C([N+](=O)[O-])=C(N)Oc3c2c(=O)oc2ccccc32)c1 (stereo not drawn),4,52*,2,9104,1,8
Cc1ccnc(NC(=O)CNC(=O)c2ccccc2Br)c1,1,0,-1,4639,-2,-2
Cc1nn(C)cc1C1C2=C(CC(C)(C)CC2=O)N(c2ccccc2)C2=C1C(=O)CC(C)(C)C2,-7,-5,1,3433,0,4
C=CCn1c(SCC(=O)N(CC)c2c(N)n(Cc3ccccc3)c(=O)[nH]c2=O)nnc1-c1ccccc1OC,-5,.,.,3867,0,-5
c1ccc2c(c1)nnn2-c1ncnc2sc3c(c12)CCCC3,-3,-16,3,23314*,-2,0
O=C(NCC1COc2ccccc2O1)c1ccc(Cl)c(S(=O)(=O)N2CCCC2)c1 (stereo not drawn),-4,.,.,3641,0,-9
